Experiment [1] deals with T1, Ephrin type-B receptor 1 (Homo sapiens) (UniProt P54762).
T1 sequence (whole entry): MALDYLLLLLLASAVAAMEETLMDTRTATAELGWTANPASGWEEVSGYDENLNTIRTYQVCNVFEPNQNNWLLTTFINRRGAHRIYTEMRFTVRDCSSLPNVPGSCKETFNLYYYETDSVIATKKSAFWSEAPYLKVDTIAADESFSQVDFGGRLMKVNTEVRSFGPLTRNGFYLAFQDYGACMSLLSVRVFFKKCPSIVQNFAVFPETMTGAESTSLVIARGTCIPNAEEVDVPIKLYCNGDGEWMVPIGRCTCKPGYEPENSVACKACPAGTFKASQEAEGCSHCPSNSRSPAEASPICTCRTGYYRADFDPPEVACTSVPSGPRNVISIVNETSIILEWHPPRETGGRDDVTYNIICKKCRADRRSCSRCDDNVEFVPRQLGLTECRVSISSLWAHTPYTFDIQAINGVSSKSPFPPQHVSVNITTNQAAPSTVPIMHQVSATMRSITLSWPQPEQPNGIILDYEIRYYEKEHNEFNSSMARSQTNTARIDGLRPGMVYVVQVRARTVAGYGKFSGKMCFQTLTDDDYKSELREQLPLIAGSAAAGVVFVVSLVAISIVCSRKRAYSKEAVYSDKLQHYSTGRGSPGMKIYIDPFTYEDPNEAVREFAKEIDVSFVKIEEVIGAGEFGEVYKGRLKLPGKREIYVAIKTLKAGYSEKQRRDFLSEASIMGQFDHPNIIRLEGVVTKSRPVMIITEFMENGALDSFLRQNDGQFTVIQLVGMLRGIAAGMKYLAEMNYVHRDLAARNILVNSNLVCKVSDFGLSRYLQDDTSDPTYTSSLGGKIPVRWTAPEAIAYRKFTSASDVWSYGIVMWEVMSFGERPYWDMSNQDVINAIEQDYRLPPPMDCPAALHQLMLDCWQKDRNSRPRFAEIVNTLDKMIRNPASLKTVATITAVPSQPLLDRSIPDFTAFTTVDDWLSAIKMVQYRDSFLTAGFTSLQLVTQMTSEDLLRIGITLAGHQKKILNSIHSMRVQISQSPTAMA
As to conditions: at 10 µM; call rule not given here.

For experiment [2], the target named is T2, Ephrin type-B receptor 2 (Homo sapiens) (UniProt P29323).
T2 sequence (whole entry): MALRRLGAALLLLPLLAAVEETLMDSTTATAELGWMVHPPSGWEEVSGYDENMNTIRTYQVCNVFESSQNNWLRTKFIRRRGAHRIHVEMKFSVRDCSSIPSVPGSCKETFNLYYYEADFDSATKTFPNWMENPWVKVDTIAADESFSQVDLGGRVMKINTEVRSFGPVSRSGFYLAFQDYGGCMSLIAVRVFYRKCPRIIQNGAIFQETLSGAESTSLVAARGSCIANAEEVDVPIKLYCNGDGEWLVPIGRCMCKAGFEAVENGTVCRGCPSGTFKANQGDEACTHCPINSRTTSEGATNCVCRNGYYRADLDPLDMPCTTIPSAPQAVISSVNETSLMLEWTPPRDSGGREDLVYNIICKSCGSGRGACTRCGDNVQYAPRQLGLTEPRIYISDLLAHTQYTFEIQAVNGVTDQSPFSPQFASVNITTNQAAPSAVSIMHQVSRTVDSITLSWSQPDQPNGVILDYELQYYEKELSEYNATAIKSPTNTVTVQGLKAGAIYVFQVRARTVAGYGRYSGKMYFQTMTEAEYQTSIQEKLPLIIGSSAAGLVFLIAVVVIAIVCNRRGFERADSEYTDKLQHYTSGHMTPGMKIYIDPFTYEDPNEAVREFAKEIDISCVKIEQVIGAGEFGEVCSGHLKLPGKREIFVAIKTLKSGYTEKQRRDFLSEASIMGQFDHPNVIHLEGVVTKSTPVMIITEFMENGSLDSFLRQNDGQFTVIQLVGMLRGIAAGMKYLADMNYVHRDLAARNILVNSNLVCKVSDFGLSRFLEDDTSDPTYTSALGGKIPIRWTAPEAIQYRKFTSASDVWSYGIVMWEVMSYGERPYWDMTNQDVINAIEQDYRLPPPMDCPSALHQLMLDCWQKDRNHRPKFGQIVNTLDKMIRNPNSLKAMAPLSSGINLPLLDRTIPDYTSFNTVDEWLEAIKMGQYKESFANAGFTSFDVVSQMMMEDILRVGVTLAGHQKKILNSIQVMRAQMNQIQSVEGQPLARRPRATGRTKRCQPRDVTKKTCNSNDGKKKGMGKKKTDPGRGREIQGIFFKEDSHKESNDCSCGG
As to conditions: at 1 µM.

Experiment [3] concerns the target T2, Ephrin type-B receptor 2 (Homo sapiens). To be noted: at 10 µM.
The target in experiment [4] is T3, Ephrin type-B receptor 3 (Homo sapiens) (UniProt P54753).
T3 sequence (whole entry): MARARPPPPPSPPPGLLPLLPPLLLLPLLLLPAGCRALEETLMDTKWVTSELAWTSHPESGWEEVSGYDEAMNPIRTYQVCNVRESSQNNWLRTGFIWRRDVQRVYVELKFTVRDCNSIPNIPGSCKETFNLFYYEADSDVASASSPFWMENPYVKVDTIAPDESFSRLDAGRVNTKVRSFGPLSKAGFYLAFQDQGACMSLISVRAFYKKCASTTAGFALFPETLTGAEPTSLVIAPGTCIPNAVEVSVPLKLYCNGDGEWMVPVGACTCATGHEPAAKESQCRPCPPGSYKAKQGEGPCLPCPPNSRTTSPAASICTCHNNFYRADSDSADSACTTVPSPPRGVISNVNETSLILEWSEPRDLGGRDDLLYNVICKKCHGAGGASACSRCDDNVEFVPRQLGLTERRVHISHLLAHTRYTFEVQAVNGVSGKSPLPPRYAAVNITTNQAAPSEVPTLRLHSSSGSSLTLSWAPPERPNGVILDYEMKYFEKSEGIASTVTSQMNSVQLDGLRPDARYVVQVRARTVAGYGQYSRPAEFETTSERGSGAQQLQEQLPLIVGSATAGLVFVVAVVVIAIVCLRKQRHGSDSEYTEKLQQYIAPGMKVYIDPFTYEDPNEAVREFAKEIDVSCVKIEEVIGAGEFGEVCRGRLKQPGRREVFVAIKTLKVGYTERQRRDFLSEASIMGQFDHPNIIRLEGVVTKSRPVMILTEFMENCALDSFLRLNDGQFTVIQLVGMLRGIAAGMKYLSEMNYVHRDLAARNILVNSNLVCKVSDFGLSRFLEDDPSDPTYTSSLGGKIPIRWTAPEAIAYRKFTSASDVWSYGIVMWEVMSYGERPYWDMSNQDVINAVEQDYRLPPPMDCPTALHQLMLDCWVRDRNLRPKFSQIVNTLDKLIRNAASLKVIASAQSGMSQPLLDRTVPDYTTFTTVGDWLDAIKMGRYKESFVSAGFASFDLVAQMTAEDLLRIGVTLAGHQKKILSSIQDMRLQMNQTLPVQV
To be noted: at 1 µM.

Experiment [5] concerns the target T3, Ephrin type-B receptor 3 (Homo sapiens). As to conditions: at 10 µM.
The target of experiment [6] is T4, Ephrin type-B receptor 4 (Homo sapiens) (UniProt P54760).
T4 sequence (whole entry): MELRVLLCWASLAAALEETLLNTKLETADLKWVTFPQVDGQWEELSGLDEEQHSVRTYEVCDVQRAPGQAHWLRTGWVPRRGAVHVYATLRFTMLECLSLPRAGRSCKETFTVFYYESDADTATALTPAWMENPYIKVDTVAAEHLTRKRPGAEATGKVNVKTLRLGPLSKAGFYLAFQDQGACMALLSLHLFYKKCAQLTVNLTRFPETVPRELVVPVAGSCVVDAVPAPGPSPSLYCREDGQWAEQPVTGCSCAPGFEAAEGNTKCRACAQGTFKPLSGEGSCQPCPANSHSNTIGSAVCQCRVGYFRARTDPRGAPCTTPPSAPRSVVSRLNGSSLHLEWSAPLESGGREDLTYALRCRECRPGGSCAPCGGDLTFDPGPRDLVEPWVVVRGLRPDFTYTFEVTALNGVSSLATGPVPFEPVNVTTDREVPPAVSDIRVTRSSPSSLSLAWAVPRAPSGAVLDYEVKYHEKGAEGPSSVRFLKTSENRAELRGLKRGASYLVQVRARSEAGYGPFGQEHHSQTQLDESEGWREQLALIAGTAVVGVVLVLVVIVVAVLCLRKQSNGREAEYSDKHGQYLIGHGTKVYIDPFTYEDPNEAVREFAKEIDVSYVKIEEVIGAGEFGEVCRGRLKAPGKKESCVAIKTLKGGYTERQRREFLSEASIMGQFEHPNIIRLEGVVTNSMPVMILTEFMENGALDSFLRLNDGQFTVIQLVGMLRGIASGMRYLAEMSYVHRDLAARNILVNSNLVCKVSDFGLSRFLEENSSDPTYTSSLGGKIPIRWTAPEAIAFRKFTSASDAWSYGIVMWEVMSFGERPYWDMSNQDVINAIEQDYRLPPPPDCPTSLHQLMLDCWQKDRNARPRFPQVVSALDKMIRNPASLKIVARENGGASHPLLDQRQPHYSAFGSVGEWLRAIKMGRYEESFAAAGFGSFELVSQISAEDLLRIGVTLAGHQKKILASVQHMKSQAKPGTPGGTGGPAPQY
To be noted: at 1 µM.

Experiment [7] deals with T4, Ephrin type-B receptor 4 (Homo sapiens). To be noted: at 10 µM.
In experiment [8] the target is Receptor tyrosine-protein kinase erbB-4 (Homo sapiens) (UniProt Q15303). As to conditions: at 1 µM.
Experiment [9] has the same target. To be noted: at 10 µM.
In experiment [10] the target is Focal adhesion kinase 1 (Homo sapiens) (UniProt Q05397). As to conditions: at 1 µM.

In ChEMBL document CHEMBL2218924, “A broad activity screen in support of a chemogenomic map for kinase signalling research and drug discovery” (Biochem J, 2013) one finds residual activity data, which are given here for one compound.

In general, residual activity refers to the signal under treatment as a percentage of the control signal.

Each structure is given as a SMILES string.

Sequence of Receptor tyrosine-protein kinase erbB-4 (Homo sapiens) (Q15303 whole entry): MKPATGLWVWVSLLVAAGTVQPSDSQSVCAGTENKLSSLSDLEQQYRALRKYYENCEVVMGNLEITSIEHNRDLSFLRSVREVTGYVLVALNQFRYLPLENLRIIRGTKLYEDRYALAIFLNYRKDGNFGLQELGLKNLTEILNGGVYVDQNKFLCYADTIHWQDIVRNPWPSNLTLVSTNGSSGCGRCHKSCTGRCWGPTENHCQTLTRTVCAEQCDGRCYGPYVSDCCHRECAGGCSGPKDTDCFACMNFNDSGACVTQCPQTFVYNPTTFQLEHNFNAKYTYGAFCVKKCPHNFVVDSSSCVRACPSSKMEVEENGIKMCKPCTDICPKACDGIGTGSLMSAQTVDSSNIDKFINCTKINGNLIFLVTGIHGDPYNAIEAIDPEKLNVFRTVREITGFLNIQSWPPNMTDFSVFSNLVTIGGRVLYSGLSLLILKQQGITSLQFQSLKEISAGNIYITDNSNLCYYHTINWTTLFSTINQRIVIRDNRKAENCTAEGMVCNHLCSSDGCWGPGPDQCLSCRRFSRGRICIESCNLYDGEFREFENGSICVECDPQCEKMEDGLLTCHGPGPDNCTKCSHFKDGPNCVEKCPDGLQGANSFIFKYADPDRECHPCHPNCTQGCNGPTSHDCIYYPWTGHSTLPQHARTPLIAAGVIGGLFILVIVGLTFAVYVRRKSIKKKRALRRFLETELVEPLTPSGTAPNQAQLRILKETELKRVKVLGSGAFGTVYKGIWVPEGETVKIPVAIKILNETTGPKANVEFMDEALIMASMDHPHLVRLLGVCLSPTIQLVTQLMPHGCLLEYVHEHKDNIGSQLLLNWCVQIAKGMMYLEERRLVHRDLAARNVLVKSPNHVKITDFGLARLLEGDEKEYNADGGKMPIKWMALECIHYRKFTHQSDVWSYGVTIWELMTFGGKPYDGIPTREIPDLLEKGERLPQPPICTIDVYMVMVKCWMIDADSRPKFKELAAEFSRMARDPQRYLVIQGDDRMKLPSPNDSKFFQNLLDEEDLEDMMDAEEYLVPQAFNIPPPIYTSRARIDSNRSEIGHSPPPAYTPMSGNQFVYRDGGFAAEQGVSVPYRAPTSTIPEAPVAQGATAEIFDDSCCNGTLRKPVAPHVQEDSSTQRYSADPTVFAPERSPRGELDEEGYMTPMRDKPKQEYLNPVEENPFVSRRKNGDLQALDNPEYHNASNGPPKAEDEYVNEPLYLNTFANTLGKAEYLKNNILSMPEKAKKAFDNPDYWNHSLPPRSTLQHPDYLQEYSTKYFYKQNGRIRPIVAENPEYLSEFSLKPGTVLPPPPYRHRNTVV
Sequence of Focal adhesion kinase 1 (Homo sapiens) (Q05397 2-1052 limits assumed): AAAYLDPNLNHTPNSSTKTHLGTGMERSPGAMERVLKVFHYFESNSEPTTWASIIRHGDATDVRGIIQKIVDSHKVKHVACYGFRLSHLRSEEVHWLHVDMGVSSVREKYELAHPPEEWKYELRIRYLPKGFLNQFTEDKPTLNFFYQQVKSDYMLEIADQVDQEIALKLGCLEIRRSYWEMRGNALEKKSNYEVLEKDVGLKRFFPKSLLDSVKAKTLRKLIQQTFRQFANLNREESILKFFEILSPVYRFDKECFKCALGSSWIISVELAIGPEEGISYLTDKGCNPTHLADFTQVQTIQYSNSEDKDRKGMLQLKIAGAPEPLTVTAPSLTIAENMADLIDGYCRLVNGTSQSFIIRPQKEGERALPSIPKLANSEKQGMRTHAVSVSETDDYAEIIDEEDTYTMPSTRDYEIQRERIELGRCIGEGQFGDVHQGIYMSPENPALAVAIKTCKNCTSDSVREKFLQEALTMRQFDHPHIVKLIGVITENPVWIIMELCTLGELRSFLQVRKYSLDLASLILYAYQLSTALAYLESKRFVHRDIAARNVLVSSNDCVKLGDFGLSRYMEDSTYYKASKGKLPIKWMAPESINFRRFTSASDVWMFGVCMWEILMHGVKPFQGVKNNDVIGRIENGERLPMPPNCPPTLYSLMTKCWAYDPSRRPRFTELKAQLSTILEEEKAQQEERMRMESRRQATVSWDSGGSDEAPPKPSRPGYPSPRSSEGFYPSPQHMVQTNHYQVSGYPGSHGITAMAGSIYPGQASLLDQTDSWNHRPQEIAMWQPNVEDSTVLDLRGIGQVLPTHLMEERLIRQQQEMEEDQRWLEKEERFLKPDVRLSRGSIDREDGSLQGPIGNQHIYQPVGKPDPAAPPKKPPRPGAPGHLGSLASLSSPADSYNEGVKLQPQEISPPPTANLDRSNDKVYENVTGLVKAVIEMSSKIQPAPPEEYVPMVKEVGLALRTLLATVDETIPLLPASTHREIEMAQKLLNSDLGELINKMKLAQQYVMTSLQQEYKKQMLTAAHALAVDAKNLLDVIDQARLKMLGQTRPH

Turning to `Nc1ncnc2c1c(-c1ccc(Oc3ccccc3)cc1)cn2C1CCCC1`, the residual activity in [1] is 70%; in [2] it was 108%; in experiment [3] it was 101%; in experiment [4] it was 104% (inactive); in experiment [5], 117%; in experiment [6], 99%. In addition, the residual activity is 89% in experiment [7], 0% in experiment [8], -4% in [9] and 116% in experiment [10].
